Measured values published in PubChem BioAssay AID504332 (National Center for Advancing Translational Sciences (NCATS), 2011).
In all, about 350,000 compounds went through this assay and about 31,000 (8.9%) were called active. Not shown: some 15% with an inconclusive outcome. Calls come from the whole dose curve; as a rule, active = well fitted inhibition curve with a large enough effect; inconclusive = small, poorly fitted or top-dose-only effect; inactive = no such curve, though single readings can be large or run the other way. The full list was thinned out, with actives kept by preference.

Molecular target: Histone-lysine N-methyltransferase EHMT2 (Homo sapiens) (UniProt Q96KQ7)
Sequence (Q96KQ7 913-1193 limits assumed): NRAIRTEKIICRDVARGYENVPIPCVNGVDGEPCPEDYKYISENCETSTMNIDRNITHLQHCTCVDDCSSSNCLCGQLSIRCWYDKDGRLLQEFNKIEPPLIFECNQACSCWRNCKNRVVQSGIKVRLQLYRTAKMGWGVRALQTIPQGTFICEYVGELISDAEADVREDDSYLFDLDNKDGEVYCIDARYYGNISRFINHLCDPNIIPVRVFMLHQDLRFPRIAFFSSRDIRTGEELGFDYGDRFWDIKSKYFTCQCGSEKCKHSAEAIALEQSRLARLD
Test: qHTS Assay for Inhibitors of Histone Lysine Methyltransferase G9a; note: nearly all actives have a fitted effect of over 75% in size
Conditions: G9a H3K9 monomethylation, AlphaScreen, 2 h; series mostly up to 59 µM; activity, negative = inhibition: at the top concentration
Outline: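 AlphaScreen read-out: biotin-H3K9 peptide (500 nM) methylation by 20 nM enzyme with 20 uM SAM, 2 h at room temperature after 15 min compound preincubation; anti-monomethyl H3K9 antibody plus donor/acceptor beads, 10 min dark.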
% is set by controls: 0 for no effect and ±100 for the full control effect; potency is the fitted concentration of half-maximal effect.

SMILES	activity, negative = inhibition	Potency
CC1(C)NC(=O)N(CC(=O)N2CCN(S(=O)(=O)c3ccccc3F)CC2)C1=O	22.5% [at 12.7 µM] (inactive)	
O=c1[nH]c(SCc2ccccc2)nnc1-c1ccccc1	10% (inactive)	
COc1ccccc1NC(=O)c1cc(S(=O)(=O)NCCc2ccccc2)ccc1F	-2.37% (inactive)	
O=C(NCc1ccccc1Cl)c1cccn1-c1nnc(N2CCCCC2)s1	-23.5% (inactive)	
Cn1nccc1C(=O)NC1CCCc2c1cnn2-c1ccccc1F (centres undefined)	16.6% [at 0.501 µM] (inactive)	
COc1ccc(Br)cc1/C=N/n1c(C)nnc1C	4.01% (inactive)	
O=C(C1=C(O)C(=O)N(CCOCCO)C1c1ccccn1)c1cccs1 (centres undefined)		28.2 µM (active)
CN(C)c1ccc(/C=C2\NC(=S)N(Cc3ccccc3)C2=O)cc1	-14.6% [at 102 µM] (inactive)	
Cc1nc2ccn(Cc3cccs3)c(=O)c2cc1C(=O)NCc1ccc(Cl)cc1	7.77% (inactive)	
CCCC(=O)Nc1cc2nn(-c3ccccc3)nc2cc1C	6.98% (inactive)	
CCOC(=O)c1ccc(N2C(=O)CC(N3CCC(C(=O)OCC)CC3)C2=O)cc1 (centres undefined)		35.5 µM (active)
CCOC(=O)N1CCN(S(=O)(=O)c2cc(Br)cc3c2N(C(=O)C2CC2)CC3)CC1	26% (inactive)	
Cc1nc(N)nc(SCc2ccc([N+](=O)[O-])cc2)c1N	-1.52% [at 12.7 µM] (inactive)	
Cc1ccccc1CNC(=O)C1CCCN(S(=O)(=O)N(C)c2ccc(F)cc2)C1 (centres undefined)	-0.195% (inactive)	
COc1cc2nc(SCc3ccc(F)cc3)n3nc(CCn4c(C)nc5ccccc54)nc3c2cc1OC	-27.3% (inactive)	
CCOc1ccc(C(O)Cc2nc3ccccc3n2C)cc1 (centres undefined)	-10.2% (inactive)	
C/C(=N\NC(=O)c1nc(C)cc(C)n1)c1ccccc1	5.99% (inactive)	
O=C(Nc1ccc(C(F)(F)F)cc1)c1cccc(-n2cnnn2)c1	-33% (inactive)	
CC(OC(=O)CN1C(=O)c2ccccc2C1=O)C(=O)c1ccccc1 (centres undefined)	12.8% [at 12.7 µM] (inactive)	
COc1ccc([C@H]2CC(=O)C=C(c3ccc(C)cc3)C2)cc1	-2.52% [at 0.501 µM] (inactive)	
NS(=O)(=O)c1cccc(NC(=O)CN2CCCc3ccccc32)c1		44.7 µM (active)
Fc1cccc(Cl)c1CSc1ccc(-c2ccco2)nn1		31.6 µM (active)
O=C(CSCc1cnn(-c2ccccc2)c1-n1cccc1)NCc1ccccc1Br	-6.39% (inactive)	
CN1C(=O)C[C@H](c2ccccc2)C1=O	-19.1% [at 12.7 µM] (inactive)	

SMILES	activity, negative = inhibition	Potency
Cc1cccc(-c2nc3ccc(C(=O)NCCN4CCN(C)CC4)cc3nc2-c2cccc(C)c2)c1		70.8 µM (active)
Cc1ccc(Cn2ccc(NC(=O)c3cc(C(C)C)on3)n2)cc1	-37.2% [at 102 µM] (inactive)	
CCOCc1nnc(NC(=O)CCS(=O)(=O)Cc2ccccc2)s1		79.4 µM (active)
N#Cc1ccccc1-n1c(N)c(C(=O)N2CCCC2)sc1=S	19.8% [at 0.501 µM] (inactive)	
Cc1ccccc1C(=O)Nc1nnc(S(=O)(=O)N(C)c2ccc(Cl)cc2)s1	-0.311% (inactive)	
Cc1ccc(CN2CCC(CNC(=O)c3cnn(-c4ccccc4Cl)c3C3CCN(C(=O)OC(C)(C)C)CC3)CC2)cc1	-35.5% (inactive)	
O=C1CSC(c2cccc(F)c2)N1c1ccccc1F (centres undefined)	-5.4% [at 12.7 µM] (inactive)	
O=C(Nc1nc2ccc(F)cc2s1)c1nc(SCc2ccccc2F)ncc1Cl	1.57% (inactive)	
O=C(NC1(C(F)(F)F)N=C(c2ccccc2)N(C2CCCCC2)C1=O)c1ccccc1F (centres undefined)	-8.07% (inactive)	
Cc1ccc(S(=O)(=O)N(CC(=O)Nc2ccc(Cl)cc2Cl)c2ccccc2C)cc1	23.4% (inactive)	
O=C(CC1(O)C(=O)N(CN2CCOCC2)c2ccccc21)c1ccccc1 (centres undefined)	8.91% (inactive)	
O=C(CSc1ncc(-c2ccccc2)[nH]1)Nc1ccc(F)cc1F	-35.1% (inactive)	
CC1CCN(C(=S)c2ccc(-c3ccc(Cl)cc3Cl)o2)CC1		8.91 µM (active)
Cc1cccc(CSc2nnc(C)c(=O)n2N)c1	-12% [at 102 µM] (inactive)	
CCCOc1ccc(-c2cccc(NS(=O)(=O)c3ccccc3)c2)nn1	-0.99% (inactive)	
CCc1ccccc1NC(=O)c1ccc2nc(CCc3ccccc3)oc2c1	-8.22% (inactive)	
COc1cc2nc(SCC(=O)Nc3ccccc3F)n3nc(-c4ccccc4)nc3c2cc1OC	-29.1% (inactive)	
CCCc1cc(=O)[nH]c2nnc(SCC(=O)Nc3nnc(SCC)s3)n12	-30.1% [at 102 µM] (inactive)	
CCCCCN(C(=O)CCC(=O)OCC(=O)NC1CCC(C)CC1)c1c(N)n(CCCC)c(=O)[nH]c1=O (centres undefined)	6.8% [at 0.501 µM] (inactive)	
COc1ccc(Cl)cc1NC(=O)CSc1nc2ccccc2c2nc(-c3ccccc3)nn12	-3.83% (inactive)	
CCOC(=O)CSC1=C(C#N)C(c2ccco2)C(C(=O)OCc2ccccc2)=C(C)N1 (centres undefined)	-12% (inactive)	
Cc1ccc(C(=O)COC(=O)C(Cc2c[nH]c3ccccc23)NC(=O)c2ccc(Br)cc2)cc1 (centres undefined)	-5.2% (inactive)	
O=C(COC(=O)c1ccccc1Cl)NC1CCCCCCC1	6.1% [at 0.501 µM] (inactive)	
CC(=O)c1ccc(NC(=O)C2CCN(S(=O)(=O)c3c(C)noc3/C=C/c3ccc(C)cc3)CC2)cc1	6.83% (inactive)	

SMILES	activity, negative = inhibition	Potency
CCCn1c2ccccc2c2cnn(CC(=O)N(CC)c3cc(C)ccc3C)c(=O)c21	-24% (inactive)	
CCOc1ccc(NC(=O)Cn2c(C)ccc(C#N)c2=O)cc1	5.45% (inactive)	
CCOC(=O)C1=C(N)N(c2ccc(C)cc2)C2=C(C(=O)CCC2)C1c1cccs1 (centres undefined)	-10.2% (inactive)	
NC(=O)NC(CC(=O)NNC(=O)c1ccccn1)c1ccc(Cl)cc1 (centres undefined)	54.7% [at 12.7 µM] (inactive)	
CCOc1cc(C(=O)O)ccc1OCCOc1ccccc1	-19.4% [at 102 µM] (inactive)	
CN1CCN(c2ccc([N+](=O)[O-])c(Sc3nc4ccccc4[nH]3)c2)CC1		10 µM (active)
O=C(N/N=C/c1cc([N+](=O)[O-])ccc1O)/C(=C\c1cccs1)NC(=O)c1ccccc1	18.9% (inactive)	
CN1CCN(c2nc(Nc3ccc(O)cc3)nc3ccccc23)CC1		25.1 µM (active)
COc1ccc(C2OC(=O)CC2C(=O)NC(C)C)cc1 (centres undefined)		28.2 µM (active)
O=C1CCCC2=C1C(c1ccccc1)n1c(s/c(=C/c3cccc(F)c3)c1=O)=N2 (centres undefined)		10 µM (active)
CC1Cc2cc(/C(O)=C3\C(=O)C(=O)N(CCN4CCOCC4)C3c3ccccc3F)ccc2O1 (centres undefined)	10% (inactive)	
CN(CCO)S(=O)(=O)c1ccc2c(c1)C(=O)c1cc(S(=O)(=O)N(C)CCO)ccc1-2	6.15% [at 0.501 µM] (inactive)	
COc1cc(C(=O)OCC(=O)N(CC(C)C)C2CCS(=O)(=O)C2)ccc1OCC(C)C (centres undefined)	-31.5% [at 102 µM] (inactive)	
CCOc1cccc(NC(=O)C2CCCN(S(=O)(=O)c3ccc(OC)cc3)C2)c1 (centres undefined)	-28.2% [at 102 µM] (inactive)	
CC1CCN(C(=O)C2CCN(S(=O)(=O)N3CCC4(CC3)OCCO4)CC2)CC1	-9.21% [at 102 µM] (inactive)	
COc1ccc(/C(O)=C2/C(=O)C(=O)N(c3nc(C)c(C)s3)C2c2ccco2)cc1 (centres undefined)		44.7 µM (active)
COc1cccc(N2CC(C(=O)NCc3n[nH]c(=O)c4ccccc34)CC2=O)c1 (centres undefined)	-7.83% [at 2.33 µM] (inactive)	
CC1(c2ccc(Cl)cc2Cl)NC(=O)N(CC(=O)Nc2cccnc2Cl)C1=O (centres undefined)	-2.03% [at 102 µM] (inactive)	
Cc1cc(C(=O)OCC(=O)N2c3ccccc3NC(=O)C2(C)C)c(C)n1-c1ccccc1	-19.9% (inactive)	
Cc1ccc(OCCCC(=O)NC(C)c2ccccc2)c(C)c1 (centres undefined)	-28.9% [at 102 µM] (inactive)	
Cc1ccc2c(CSc3nncs3)cc(=O)oc2c1		50.1 µM (active)
O=C1C2CCCN2C(=O)N1CCCCN1CCN(c2cccc(C(F)(F)F)c2)CC1 (centres undefined)	2.49% [at 0.501 µM] (inactive)	
N=C1/C(=C/c2cccn2-c2cccc([N+](=O)[O-])c2)C(=O)N=C2SC=CN12	29.7% [at 102 µM] (inactive)	
COCCn1c(SC(C)C(=O)NC2CC2)nnc1-c1cccc(C)c1 (centres undefined)		28.2 µM (active)

SMILES	activity, negative = inhibition	Potency
NS(=O)(=O)c1ccc2nc(NC(=O)COc3ccccc3)sc2c1	3% (inactive)	
CCc1nn(CC(=O)NCC(C)c2ccccc2)c(=O)c2cc3occc3n12 (centres undefined)	10.3% (inactive)	
COc1ccc(SCc2cc(=O)c3ccc(C)c(C)c3[nH]2)cc1	4.13% (inactive)	
O=C(NCc1ccco1)c1sc2cccc(F)c2c1Cl		8.91 µM (active)
CC(OC(=O)CN1C(=O)COc2ccccc21)C(=O)NCc1ccc(F)cc1 (centres undefined)	-0.855% [at 102 µM] (inactive)	
COC(=O)c1cc2occc2n1Cc1nc(-c2ccc(C)cc2)oc1C	-36.5% (inactive)	
CC(=O)Nc1ccc(SC[C@H](Cc2ccccc2)N2CC[C@@H](C)CCC2=O)cc1	-3.36% [at 0.501 µM] (inactive)	
CC(C)c1ccc(NC(=O)CN(C)S(=O)(=O)c2ccc3c(c2)c(=O)n(C)c(=O)n3C)cc1	-40.7% (inactive)	
CC(C)(C)SCCNC(=O)c1cccc([N+](=O)[O-])c1	-0.0873% (inactive)	
Cn1c(=O)c2sccc2n2c(CCC(=O)NCc3ccccc3Cl)nnc12	-1.25% (inactive)	
Cc1c(NC(=O)C(C)Oc2cccc(Cl)c2)c(=O)n(-c2ccccc2)n1C (centres undefined)	-19.9% [at 102 µM] (inactive)	
CCOC(=O)CSc1nc2ccc(C)cc2[nH]1	-14.7% (inactive)	
O=C1OC(C(=O)Nc2cccc(Br)c2)Cc2ccccc21 (centres undefined)	6.55% (inactive)	
Cc1ccc(N=C2NC(=O)/C(=C/C=C/c3ccco3)S2)cc1C		10 µM (active)
O=C(CCNS(=O)(=O)c1ccccc1C(F)(F)F)NCc1ccc2c(c1)OCO2	0.774% (inactive)	
O=C1c2ccccc2C(=O)N1CCC#Cc1ccc2cc(C3(O)CCCCC3)oc(=O)c2c1	1.05% [at 0.501 µM] (inactive)	
C[C@H](NC(=O)c1[nH]cnc1C(=O)Nc1nccs1)c1ccccc1	8.27% [at 0.501 µM] (inactive)	
CCOc1ccc(N(CC)S(=O)(=O)N2CCCC(C(=O)NCc3ccc(Cl)cc3)C2)cc1 (centres undefined)	3.08% (inactive)	
COc1ccccc1NC(=O)CSC1=Nc2ccccc2C2=NC(CC(=O)NCc3cccs3)C(=O)N12 (centres undefined)	1.33% (inactive)	
Cn1c(C(=O)NCCCN2CCN(c3cccc(Cl)c3)CC2)cc2c(=O)n(C)c3ccccc3c21		7.94 µM (active)
Cc1cccc(NC(=O)C2CCCN2S(=O)(=O)c2cccc3nsnc23)c1C (centres undefined)	-3.86% (inactive)	
O=C(Nc1ccccc1N1CCCCC1)c1ccc2nccnc2c1	-42% (inactive)	
